A549 viability – kills or reduces viability of A549 cells in Nrf2 counter-screen; A549 ARE-Fluc cells, CellTiter-Fluor viability, 18-24 h; Potency, µM (highest dose often 46 µM), inactives show at the top dose activity change, negative = cytotoxicity, hits mostly inhibitors; actives 0.16% (n = 390,000); AID 504648; further: potency means the concentration at half of the fitted maximal effect; on the % scale 0 is the no-effect control and ±100 the full control effect
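Cytotoxicity counterscreen: CellTiter-Fluor fluorescence was measured in A549 ARE_Fluc cells after 18-24 h of compound exposure in a concentration series. The subsequent BugLite luminescent read reports ARE-luciferase activity.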
Nrf2 inh – inhibitors of Nrf2 signaling; actives 2.1% (n = 360,000); A549 ARE-Fluc reporter, luciferase luminescence, 18-24 h; Potency, µM (top dose mostly 46 µM), inactives show at the highest dose activity change, negative = inhibition, actives largely listed as inhibitors; AID 504444; further: potency means the concentration at half of the fitted maximal effect; on the % scale 0 is the no-effect control and ±100 the full control effect; nearly all actives have a fitted effect of over 60% in size
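Nrf2 activity is the BugLite luminescence, read 15 min after reagent at room temperature, following CellTiter-Fluor cytotoxicity readout (30 min, 37C). Compound titrations were applied for 18-24 h to 5000 A549 ARE_Fluc cells/well in 5% FBS OPTI-MEM.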
IL-2 act – activators of IL-2. actives 0.065% (n = 360,000). AID 652025. activation, % (series mostly up to about 46 µM). IL-2 activation reporter assay, cell-based qHTS; stimulated with anti-CD3/CD4/CD28 beads; in transgenic mouse T cells; in the data active means activation above about 50%; inconclusive means mostly about 30% to 49%; further: 0% is about no effect
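Unstimulated transgenic mouse T cells preincubated 60 min with compound, then stimulated with anti-CD3/anti-CD4-coated beads plus anti-CD28 for 18 h at 37 degrees C. IL-2 response read as EGFP and DsRed fluorescence by plate cytometry.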
BRCA1 expr up – activators of BRCA1 expression; Potency, µM (titrated, usually from 46.1 µM), without a hit: top-dose activation, actives largely listed as activators; MCF7-BRCA1-FFLuc reporter, luminescence, 48 h; response scale: scaled: vehicle 0%, 10 µM genistein 100%; actives 1.1% (n = 380,000); further: potency means the concentration at half of the fitted maximal effect; nearly all actives have a fitted effect of over 80% in size
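Compounds are tested at multiple concentrations on MCF7 BRCA1-luciferase reporter cells seeded at 2000 per well; after 48 h, a single luminescence end-point is taken and curves fitted to the normalized data.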
p53 reactivation – restores transcriptional activity of mutant p53; H1299 p53-A138V BP100-luciferase reporter, luminescence, 24 h; Potency, µM (titrated, usually from 92.2 µM), for inactives: at the top dose activity change, positive = activation, usual class: activators; actives 0.063% (n = 320,000); AID 504706; further: potency means the concentration at half of the fitted maximal effect; % of control where 0% means no effect; nearly all actives have a fitted effect of over 45% in size
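H1299 (p53-null), stable ts p53-A138V + BP100-Luc; 1000 cells/well, Opti-MEM/10% FBS; cpd 4 pt, 1:5; 24 h, 37 deg C, 5% CO2; detection reagent 10 min RT; luminescence.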
Nrf2 activator – activators of Nrf2 (ARE) signaling | AREc32 ARE-luciferase reporter (MCF7-derived line), luminescence, 24 h | Potency, µM (top dose mostly 46.1 µM), for the others: at the highest dose activation, usual class: activators | actives 0.31% (n = 410,000) | AID 624171; further: potency means the concentration at half of the fitted maximal effect; % of control where 0% means no effect; nearly all actives have a fitted effect of over 65% in size
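ARE-driven firefly luciferase activity in AREc32 cells measured after a 24 hr compound exposure at 37 deg C, using Steady-Glo reagent and a 30 min room-temperature hold.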
* marks the source's active call; other numbers are inactive results; ? = inconclusive; / = no result shown; [ ] = dose if it differs, or a comment. Rows were chosen to be rich in hits. Some 3.2% of all compounds tested hit in one or more screens of this group. Unless noted, the call rests on the fitted dose curve; in most records, active means well fitted curve in the direction sought with a large enough effect; inconclusive means small, poorly fitted or top-dose-only effect, or another doubt; inactive means no such curve, though single readings can be large; an effect the other way counts as inactive or inconclusive.

SMILES	A549 viability	Nrf2 inh	IL-2 act	BRCA1 expr up	p53 reactivation	Nrf2 activator
Cc1ccc(NS(=O)(=O)c2ccc(-n3cccn3)cc2)cc1F	-2%	15µM*	-4	-14%	2%	0%
Cc1ccc(S(=O)(=O)N2CCN(c3nc(-c4cncs4)nc4ccccc34)CC2)cc1	9%	2%	/	0%	/	/
Cc1ccc(-c2nnc(NC(=O)c3ccc4c(c3)OCCO4)o2)c(C)c1	4%	/	/	/	/	0%
CCc1noc(-c2ccc(N3CCCCC3)c([N+](=O)[O-])c2)n1	6%	16%	/	7.1µM*	/	4%
O=C(CSc1nnc(-c2cccnc2)o1)Nc1cccc(F)c1	2%	25%	-1	10µM*	15%	4%
COc1ccc(-n2c(=S)[nH]c3cc(C(=O)NCc4ccc(F)cc4)ccc3c2=O)c(OC)c1	1%	16µM*	-2	-36%	-2%	0%
CSc1ccccc1C(=O)Nc1nc2ccccc2c(=O)[nH]1	3%	-21%	0	11µM*	4%	3%
CCc1ccc(CNC(=O)CCN2C(=O)COc3ccccc32)cc1	16%	/	/	/	/	-1%
COc1ccc(-c2nn(-c3ccccc3)cc2C#N)cc1	-2%	/	4	4µM*	13%	2%
NS(=O)(=O)c1ccc(S(=O)(=O)N2CCN(c3nc(-c4ccccc4)nc4ccccc34)CC2)cc1	-12%	23µM*	/	-26%	/	/
COc1ccc(C(=O)NC(=S)Nc2cccc(S(=O)(=O)N3CCOCC3)c2)cc1	2%	7%	1	-35%	-2%	2%
C=CCSc1nn2c(=O)c3ccccc3nc2s1	19%	?	0	2.8µM*	19%	6%
O=c1c2ccccc2nnn1CSc1nnc2ccccn12	-4%	?	0	5.6µM*	?	0%
COc1ccc(-c2[nH]ncc2C(=O)NCc2ccccc2OC)cc1	0%	5%	/	/	/	0%
O=C(COc1ccc(Cl)cc1Cl)Nc1cccc(-c2ccc(N3CCOCC3)nn2)c1	5%	20%	-1	1.4µM*	10%	2%
O=C(O)CCSc1nc2ccccc2s1	0%	13µM*	-1	-89%	-26%	-2%
CCOc1ccc(NC(=O)CSc2nnc3c(n2)[nH]c2ccc(S(=O)(=O)N4CCCCC4)cc23)cc1	1%	0%	/	-25%	/	/
C/C(=C\C(=O)Nc1nccs1)c1ccccc1	-5%	?	0	8.9µM*	/	18%
COc1ccc(-c2cnc(C(O)c3ccccc3)[nH]2)cc1 (centres undefined)	/	/	0	13µM*	/	4%
CCOC(=O)C1CCCN(C(=O)c2c(C)nn(-c3ccc(F)cc3)c2-n2cccc2)C1 (centres undefined)	3%	?	/	12%	/	0%
Cc1cccc(NC(=O)C2CCN(S(=O)(=O)c3ccc4c(c3)OCCO4)CC2)n1	-11%	?	0	-19%	2%	4%
CCC(C)n1c(=N)c(C(=O)NC2CCCCC2)cc2c(=O)n3ccccc3nc21 (centres undefined)	?	3%	/	-3%	/	0%
O=C(Nc1ccc2c(c1)CCC2)Nc1ccc2c(c1)OCO2	?	?	-1	?	20%	1%
O=[N+]([O-])c1cc(CN2CCN(c3ccccc3)CC2)c(O)c2ncccc12	?	2.6µM*	-5	-63%	11%	-1%[9.22 µM]
CCOC(=O)/C=C(\C)N1N=C(c2ccccc2)CC1c1ccccc1 (centres undefined)	-5%	?	1	26%	?	13µM*
SMILES	A549 viability	Nrf2 inh	IL-2 act	BRCA1 expr up	p53 reactivation	Nrf2 activator
CCOc1ccc(NC(=O)Cc2ccccc2)cc1	4%	?	-1	7.1µM*	?	2%
COc1ccc(C(=O)N(Cc2ccco2)Cc2cccs2)c(OC)c1	3%	-5%	/	7%	/	/
CC(C)(C)OC(=O)Cc1nnc(-c2cc3ccccc3[nH]2)s1	-1%	?	/	/	/	/
COc1ccc(N=C2C(=S)N(c3ccc(OC)cc3)C(=NS(=O)(=O)c3ccccc3)N2c2ccccc2)cc1	-5%	?	-1	3.5µM*	/	3%
CC1=C(c2ccc(Cl)cc2)S(=O)(=O)N=C1N1CCN(c2cccc(C)c2)C(C)C1 (centres undefined)	-4%	23µM*	/	/	/	0%
O=C(CCOc1ccccc1)NO	/	/	/	19%	/	/
COc1ccc(Cn2c(O)c(C=Nc3ccc(O)cc3)c3ccccc3c2=O)cc1	?	?	-5	-52%	-2%	0%
O=C(NCc1ccco1)c1ccc(COc2cc(Cl)ccc2Cl)cc1	-3%	?	1	7.9µM*	?	6%
O=C(Nc1cccc(O)c1)c1cc(-c2ccc3c(c2)OCO3)on1	1%	15µM*	-1	39%	-11%	-1%
COC(=O)c1cn(CC(=O)N2C(C)CCCC2C)c2ccccc12 (centres undefined)	-13%	-8%	0	-18%	-3%	0%
COC(=O)c1ccc(CNC(=O)c2ccc(S(=O)(=O)N(C)c3ccccc3OC)cc2)cc1	0%	23µM*	0	-41%	-6%	0%
NNc1nc(-c2ccccc2)cc(-c2ccccc2)n1	-3%	9.2µM*	1	-45%	1%	-1%
Cc1ccc(S(=O)(=O)N(C)c2ccc(C(=O)N3CCN(Cc4ccc5c(c4)OCO5)CC3)cc2)cc1	-19%	?	-3	-73%	?	-1%
CC1CCN(c2ncnc3c2nnn3C)CC1	-7%	/	/	/	/	0%
Cc1ccc(C(CC(=O)NCc2ccco2)c2ccc(OC(C)C)cc2)cc1 (centres undefined)	?	7.3µM*	-5	-51%	/	8%
CCCCOc1ccc(CNC(=O)c2cccc(NC(=O)N3CCSc4ncccc43)c2)cc1	-17%	?	/	/	/	0%
Cc1cc2c(s1)c1cnn(Cc3c(F)ccc(C)c3Cl)c(=O)c1n2C	-2%	13%	/	/	/	/
COc1cccc(NC(=O)c2ccc(-c3nc(COc4ccccc4)c(C)o3)cc2)c1	-4%	/	/	/	/	0%
O=C(N/N=C1\CCc2ccccc21)c1ccccc1O	9%	?	4	-38%	/	-1%

Bioassay records from PubChem BioAssay.
